Test results: PubChem BioAssay (EPA / NIEHS)
Results filed as inconclusive are left out. The source made the active and inactive calls. How the source made its calls: active means hit-call score of the fitted dose curve at least 0.9, where 1 is the maximum; inconclusive means response in the unintended direction; inactive means score below 0.9.

How the values were obtained:
[1] = ATG_XTT_Cytotoxicity: Cytotoxicity Assessment in the Attagene TRANS-FACTORIAL HepG2 Assay (AID 2283584);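 on AC50: cells exposed to compound for 24 h before reading; active means loss of viability signal versus DMSO baseline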
Summary of the method: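 Cells: human HepG2, transiently transfected with MRTU reporter constructs. Exposure 24 h. Readout: XTT, cell number. Baseline/neg ctrl DMSO; loss-of-signal scored.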

[2] = TOX21_p53_BLA_p2_viability: Viability Assessment in the Tox21 HCT-116 p53 Agonism Beta-lactamase Assay, Phase 2 (AID 2283591);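 further: compound exposure lasted 16 h at 37 °C; actives lower the ATP signal meaning cytotoxicity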
Summary of the method: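 HCT-116 p53-bla cells (4000/well) rested 5 h at 37C, then received compounds in DMSO (217-fold dilution) for 16 h at 37C, 5% CO2. After the CCF4 read, CellTiter-Glo was added; ATP luminescence was read after 30 min at room temperature.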

[3] = target: Cellular tumor antigen p53 (Homo sapiens) (UniProt P04637); test: TOX21_p53_BLA_p2_ratio: Tox21 HCT-116 p53 Agonism Beta-lactamase Assay, Ratio, Phase 2 (AID 2283592)
Summary of the method: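 Plated HCT116 p53-bla cells (4000/well) received compound after 5 h, then 16 h at 37C/5% CO2. CCF4-AM added, 2 h RT. Ratio of 460 to 530 nm emission taken as the p53 reporter signal.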

[4] = TOX21_p53_BLA_p3_viability: Viability Assessment in the Tox21 HCT-116 p53 Agonism Beta-lactamase Assay, Phase 3 (AID 2283593);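 further: cells exposed to compound for 16 h before reading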
Summary of the method: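 HCT-116 cells (4000/well) rested 5 h at 37C, then got DMSO compounds by pin tool (217-fold dilution) for 16 h at 37C, 5% CO2. After the bla read, CellTiter-Glo was added and luminescence read at 30 min, room temperature.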

[5] = target: Cellular tumor antigen p53 (Homo sapiens) (UniProt P04637); test: TOX21_p53_BLA_p3_ratio: Tox21 HCT-116 p53 Agonism Beta-lactamase Assay, Ratio, Phase 3 (AID 2283596)
Summary of the method: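 Cells were seeded at 4000/well, rested 5 h at 37C, then dosed with DMSO compound solutions (217-fold dilution) for 16 h. CCF4-AM substrate was loaded for 2 h at room temperature, and the 460/530 nm emission ratio was fitted for gain of signal versus DMSO.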

[6] = TOX21_p53_BLA_p4_viability: Viability Assessment in the Tox21 HCT-116 p53 Agonism Beta-lactamase Assay, Phase 4 (AID 2283597);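 further: hits lower the luminescence signal meaning cytotoxicity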
Summary of the method: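 Readout: ATP luminescence (CellTiter-Glo), measured 30 min after reagent addition at RT. The reagent followed a 2 h CCF4-AM incubation, and the cells had been exposed to compound for 16 h at 37C.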

[7] = target: Cellular tumor antigen p53 (Homo sapiens) (UniProt P04637); test: TOX21_p53_BLA_p4_ratio: Tox21 HCT-116 p53 Agonism Beta-lactamase Assay, Ratio, Phase 4 (AID 2283601)
Summary of the method: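 HCT116 cells carrying an inducible beta-lactamase reporter were plated at 4000 cells/well, rested 5 h, then exposed to compounds in DMSO (217-fold dilution) for 16 h at 37C. CCF4-AM substrate was loaded 2 h at room temperature; 460/530 nm emission ratio scored gain-of-signal versus DMSO.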

[8] = target: Cellular tumor antigen p53 (Homo sapiens) (UniProt P04637); test: TOX21_p53_BLA_p5_ratio: Tox21 HCT-116 p53 Agonism Beta-lactamase Assay, Ratio, Phase 5 (AID 2283599)
Summary of the method: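 HCT-116 cells carrying a p53-inducible beta-lactamase reporter were seeded at 4000 cells/well and dosed after 5 h with compound in DMSO (217-fold dilution). After 16 h at 37C, CCF4-AM substrate was added for 2 h, and the 460/530 nm emission ratio was scored as gain-of-signal versus DMSO.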

[9] = TOX21_p53_BLA_p5_viability: Viability Assessment in the Tox21 HCT-116 p53 Agonism Beta-lactamase Assay, Phase 5 (AID 2283600)
Summary of the method: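 Workflow: seed 4000 cells per well, wait 5 h, add compounds (DMSO, 217-fold dilution), incubate 16 h, load CCF4-AM 2 h, add CellTiter-Glo, read luminescence after 30 min.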

Measured: AC50

Chain of Cellular tumor antigen p53 (Homo sapiens) (P04637 whole entry, looked up): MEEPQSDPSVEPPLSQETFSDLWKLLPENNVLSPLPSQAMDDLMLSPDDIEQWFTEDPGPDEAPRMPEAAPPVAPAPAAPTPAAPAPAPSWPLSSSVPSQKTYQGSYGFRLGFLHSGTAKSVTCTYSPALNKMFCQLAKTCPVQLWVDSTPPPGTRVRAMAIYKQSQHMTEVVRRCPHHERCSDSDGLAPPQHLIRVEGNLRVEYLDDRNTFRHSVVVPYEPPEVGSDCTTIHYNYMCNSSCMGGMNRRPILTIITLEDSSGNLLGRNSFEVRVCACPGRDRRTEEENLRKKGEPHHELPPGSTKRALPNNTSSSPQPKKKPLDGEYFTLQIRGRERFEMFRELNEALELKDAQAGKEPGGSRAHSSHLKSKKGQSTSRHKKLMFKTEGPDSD

O=[N+]([O-])c1cc(C(F)(F)F)ccc1Cl
not listed: [8] | [9]
inactive: all other assays above

C=CC(=O)OCCOCCOCC
not listed: [4] | [6]
inactive: all other assays above

CC(=O)OCC=Cc1ccccc1
not listed: [8] | [9]
inactive: all other assays above

O=Cc1ccc(F)cc1
inactive: [1] | [2] | [3] | [6] | [7]

NC(N)=NC(=O)c1nc(Cl)c(N)nc1N
not listed: [9]
inactive: all other assays above

CCC(C)CCCC(C)(C)O (centres undefined)
inactive: [1] | [2] | [3] | [4] | [7]

Nc1cc([N+](=O)[O-])ccc1O
not listed: [4]
inactive: all other assays above

NCCCCCCN
not listed: [9]
inactive: all other assays above

CC(C)=CCC/C(C)=C/COC=O
not listed: [4] | [5]
inactive: all other assays above

CCCCNC(=O)NS(=O)(=O)c1ccc(N)cc1
not listed: [4] | [6] | [9]
inactive: all other assays above

O=C1CCc2ccccc2O1
not listed: [4] | [9]
inactive: all other assays above

CC1CCC2CC1C2(C)C (centres undefined)
not listed: [4] | [6] | [7]
inactive: all other assays above

CCCCCCCCC
not listed: [4] | [8]
inactive: all other assays above

CCCCCCCCCCCCCCCC(=O)O
not listed: [9]
inactive: all other assays above

CCCC(=O)C(C)=O
not listed: [6]
inactive: all other assays above

CCN(CC)c1ccc(C(=C2C=CC(=[N+](CC)CC)C=C2)c2ccc(S(=O)(=O)O)cc2S(=O)(=O)[O-])cc1
active: [2] 26.5 µM | [4] 23.1 µM | [6] 46.1 µM | [9] 36.1 µM
inactive: [1] | [3] | [5]

O=P(c1ccccc1)(c1ccccc1)c1ccccc1
not listed: [5] | [7] | [8]
inactive: all other assays above

c1ccc(CCCc2ccccn2)cc1
not listed: [6]
inactive: all other assays above

COCCCOc1ccnc(CS(=O)c2nc3ccccc3[nH]2)c1C (centres undefined)
not listed: [9]
inactive: all other assays above

COc1cccc(OC)c1
inactive: [1] | [2] | [3] | [4] | [7]

CC(=O)OCc1ccc2c(c1)OCO2
not listed: [6]
inactive: all other assays above

CC(C)C(C)(C)C(C)(C)C(C)(C)S
not listed: [9]
inactive: all other assays above

Cc1cc(C2(c3cc(C)c(O)cc3C)OS(=O)(=O)c3ccccc32)c(C)cc1O
inactive: [1] | [2] | [3] | [5] | [9]

O=C=NC1CCC(CC2CCC(N=C=O)CC2)CC1 (centres undefined)
not listed: [4] | [8]
inactive: all other assays above

O=C(O)CCCCCCCC(=O)O
not listed: [2]
inactive: all other assays above

OCCN1CCNCC1
active: [4] 82.8 µM
not listed: [2] | [9]
inactive: all other assays above

CC(C)(C)c1cc(CCC(=O)NN)cc(C(C)(C)C)c1O
not listed: [2] | [7] | [9]
inactive: all other assays above

Cc1ncc([N+](=O)[O-])n1C
not listed: [2] | [8]
inactive: all other assays above

O=c1[nH]c(=O)n([C@H]2CCCO2)cc1F
not listed: [2]
inactive: all other assays above

CC1CCC(C(C)CS)CC1S (centres undefined)
active: [1] 152 µM
not listed: [2] | [9]
inactive: all other assays above
